HPGD block – qHTS Assay for Inhibitors of HPGD (15-Hydroxyprostaglandin Dehydrogenase) | purified HPGD, NADH fluorescence kinetic, PGE2 substrate | Potency, µM, without a hit: at the top dose activity change, negative = inhibition, most hits filed as inhibitors | 150,000 tested, 4.3% active | AID 894, 2007; active = well fitted inhibition curve with a large enough effect, not every such curve was filed as active; inconclusive = small, poorly fitted or top-dose-only effect, or another doubt; inactive = no such curve, though single readings can be large or run the other way; note: potency is the fitted concentration of half-maximal effect; % is set by controls: 0 for no effect and ±100 for the full control effect
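NADH formation kinetics: reaction with 30 uM PGE2 and 1 mM NAD+ (final), 20 nM enzyme, Tris-HCl pH 8 with Tween 20, after 15 min compound preincubation at room temperature. Fluorescence change, last versus first of five reads.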
HTT ATP protect – qHTS Multiplex Assay to Identify Dual Action Probes in a Cell Model of Huntington: Cytoprotection (ATP). 230,000 tested, 0.14% active. AID 1471, 2008. Potency, µM (top dose mostly 56.4 µM), without a hit: cytoprotection (ATP increase), actives largely listed as activators. PC12 HTT-Q103 induced, cytoprotection, ATP luminescence, 40 h; note: potency is the fitted concentration of half-maximal effect; % of control where 0% means no effect; nearly all actives have a fitted effect of over 45% in size
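Stable PC12 Q103-GFP cells in serum-supplemented, phenol red-free DMEM; induction by tebufenozide at 100 nM final; compound dose series; cell viability quantified luminescently from ATP.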
IMPase Li cell – qHTS Assay for Identifying the Cell-Membrane Permeable IMPase Inhibitors: Potentiation with Lithium; 210,000 tested, 0.35% active; Potency, µM (doses to about 59.4 µM), inactives show at the top dose activity, negative = IMPase inhibition, most hits filed as inhibitors; CHO-M1 cells, IP1 TR-FRET (IP-One), carbachol + lithium; AID 1457, 2008;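 note: IP1 builds up when IMPase is blocked and the TR-FRET signal falls; potency is the fitted concentration of half-maximal effect; plate controls were basal vehicle for no effect and high inhibitor control for full effect; nearly all actives have a fitted effect of over 50% in size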
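Lithium-sensitised IP1 accumulation assay; M1-expressing CHO cells treated 30 min at 37C with compound. Competitive antibody detection by time-resolved FRET followed a 10 min room-temperature lysis step.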
HttQ103 aggreg – qHTS Multiplex Assay to Identify Dual Action Probes in a Cell Model of Huntington: Aggregate Formation (GFP) | 220,000 tested, 1.1% active | PC12 HttQ103-GFP aggregates, Acumen cytometry, 40 h | Potency, µM (top dose mostly 46.1 µM), for the others: top-dose activity change, negative = inhibition, most hits filed as inhibitors | AID 1688, 2009; note: potency is the fitted concentration of half-maximal effect; % is set by controls: 0 for no effect and ±100 for the full control effect; nearly all actives have a fitted effect of over 60% in size
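Using laser scanning cytometry, GFP-positive aggregates were counted after lysis of PC12 cells induced with 100 nM tebufenozide to express HTT exon 1 Q103–GFP. Compounds were tested in titration.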
ALDH1A1 inh – qHTS Assay for Inhibitors of Aldehyde Dehydrogenase 1 (ALDH1A1); Purified ALDH1A1, NADH fluorescence, propionaldehyde substrate; Potency, µM (titrated, usually from 75.3 µM), for inactives: at the top dose activity, negative = inhibition, usual class: inhibitors; 220,000 tested, 7.3% active; active = well fitted inhibition curve with a large enough effect, not every such curve was filed as active; inconclusive = small, poorly fitted or top-dose-only effect, or another doubt; inactive = no such curve, though single readings can be large or run the other way;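 note: potency is the fitted concentration of half-maximal effect; plate controls were no enzyme wells and a reference inhibitor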
Target sequence (P00352 whole entry, looked up): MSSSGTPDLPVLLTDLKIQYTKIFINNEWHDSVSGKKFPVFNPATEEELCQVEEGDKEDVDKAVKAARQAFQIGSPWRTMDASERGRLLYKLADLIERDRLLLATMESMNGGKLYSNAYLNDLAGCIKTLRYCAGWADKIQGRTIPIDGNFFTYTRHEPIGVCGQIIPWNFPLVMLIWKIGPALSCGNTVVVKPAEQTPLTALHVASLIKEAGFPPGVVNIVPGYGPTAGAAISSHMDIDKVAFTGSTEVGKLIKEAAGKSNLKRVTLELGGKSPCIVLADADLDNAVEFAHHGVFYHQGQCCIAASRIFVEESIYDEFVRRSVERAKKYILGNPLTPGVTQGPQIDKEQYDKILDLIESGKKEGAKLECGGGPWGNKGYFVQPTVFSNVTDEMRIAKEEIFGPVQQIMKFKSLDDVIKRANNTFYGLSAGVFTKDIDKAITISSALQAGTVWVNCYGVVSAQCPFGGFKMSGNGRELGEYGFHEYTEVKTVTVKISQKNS
IMPase cell inh – qHTS Assay for Identifying the Cell-Membrane Permeable IMPase Inhibitors | AID 901, 2007 | 120,000 tested, under 10 active | CHO-M1 cells, IP1 accumulation, HTRF TR-FRET ratio | inhibition (IP1 accumulation), % at 46.1 µM | Inositol monophosphatase 1 (Rattus norvegicus), P97697; active = well fitted curve in the direction sought with a large enough effect in the signal ratio, not every such curve was filed as active; inconclusive = small, poorly fitted or top-dose-only effect, or a change in a side signal; inactive = no such curve, though single readings can be large or run the other way; the % refers to the signal ratio;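 note: cells stimulated with carbachol in lithium chloride buffer; plate controls were DMSO basal wells for no effect and reference inhibitor wells for full effect; higher means more IMPase inhibition seen as more IP1 and lower FRET ratio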
Target sequence (P97697 whole entry, looked up): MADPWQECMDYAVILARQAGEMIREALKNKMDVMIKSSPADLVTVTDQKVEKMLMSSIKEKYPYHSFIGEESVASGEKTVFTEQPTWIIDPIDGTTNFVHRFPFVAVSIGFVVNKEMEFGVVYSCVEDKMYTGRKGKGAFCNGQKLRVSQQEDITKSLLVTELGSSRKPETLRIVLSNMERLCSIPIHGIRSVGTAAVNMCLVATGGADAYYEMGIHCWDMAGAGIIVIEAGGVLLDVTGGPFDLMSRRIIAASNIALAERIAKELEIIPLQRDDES
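Elevated IP1 in lysates lowers TR-FRET signal (665/620 ratio and 620 channel reported). Cells were CHO-M1, given carbachol (50 uM as added) plus 50mM LiCl, pH 7.4, 30 min, 37C; compounds titrated up to 46 uM; AC50 by Hill equation.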
Numbers without * were called inactive; ? = inconclusive; . = no result shown; [ ] = remark or other dose. In the library only some 9.4% were active in any assay of this set; here they are far more common. Unless noted, calls come from the whole dose curve; as a rule, active = well fitted curve in the direction sought with a large enough effect; inconclusive = small, poorly fitted or top-dose-only effect, or another doubt; inactive = no such curve, though single readings can be large; an effect the other way counts as inactive or inconclusive.

SMILES	HPGD block	HTT ATP protect	IMPase Li cell	HttQ103 aggreg	ALDH1A1 inh	IMPase cell inh
O=C1C=CC2=C3c4cc(O)c(O)cc4C[C@@]3(O)COC2=C1O	.	-12.8%	.	.	.	.
COC(=O)c1ccc(C(NC(=O)OCc2ccccc2)/C(F)=C/[C@@H](C)C(=O)Nc2ccc(OC)cc2)cc1 (some centres undefined)	-2.9%	-52.6%	-0.8%	.	6.5%	.
CO[C@H]1C[C@@H]2CC[C@@H](C)[C@@](O)(O2)C(=O)C(=O)N2CCCC[C@H]2C(=O)O[C@H]([C@H](C)C[C@@H]2CC[C@@H](OCCO)[C@H](OC)C2)CC(=O)[C@H](C)/C=C(\C)[C@@H](O)[C@@H](OC)C(=O)[C@H](C)C[C@H](C)/C=C/C=C/C=C/1C	.	-42.7%	.	0.5%	.	.
CC(C)CO/N=C1/C[C@@H](O)[C@@H](O)[C@@H]2[C@@H]3C(=O)N(Cc4ccccc4)C(=O)[C@H]3CC[C@H]12	.	-7.6%[10 µM]	.	.	3.0%[13.5 µM]	.
COc1cc(/C=c2\s/c(=C(/C#N)C(=O)N3CCCC3)n(-c3ccccc3)c2=O)ccc1O	-12.6%	-10.4%[10 µM]	-17.1%[38.3 µM]	9.6%	23.5%	1.3
Cc1ccc(NC(=O)c2cc(=O)c3ccccc3o2)cc1S(=O)(=O)N1CCCCC1	.	19.4%[10 µM]	18.2%	9.6%	31.6µM*	.
Cc1cc(Nc2ccccc2)n(-c2cccc(Cl)c2)n1	28.2µM*	-13.3%	45.5%[38.3 µM]	?	?	8.2
O=C(CCl)Nc1cn(-c2ccccc2)nc1-c1ccccc1	.	-192.2%	-4.8%	22.4µM*	14.1µM*	.
O=C(Nc1ccc(Cl)c(Cl)c1)OCc1cnc(Cl)s1	-6.8%	-0.2%	9.6%[38.3 µM]	-24.1%	-2.3%	1.2
S=C(c1ccc(N2CCOCC2)cc1)N1CCOCC1	7.94µM*	-16.8%[0.074 µM]	3.6%[38.3 µM]	-4.0%	2.24µM*	-5.3
CCN1C(=O)[C@H]2[C@H]3[C@H](O)[C@H](O)C/C(=N/O[C@@H]4O[C@@H](COC(C)=O)[C@@H](OC(C)=O)[C@@H](OC(C)=O)[C@H]4OC(C)=O)[C@@H]3CC[C@@H]2C1=O	.	-1.3%[10 µM]	.	.	8.4%[13.5 µM]	.
CCc1ccc(CNC(=O)c2cc3c(C)nc4ccccc4c3o2)cc1	?	25.6%[10 µM]	31.4%[38.3 µM]	10µM*	-10.5%	?
O=C(O)C1C2C=CC(C2)C1C(=O)NC1CCS(=O)(=O)C1 (centres undefined)	-11.5%	18.5%[10 µM]	-4.9%[38.3 µM]	6.0%	22.4µM*	5.5
N#CC1=C(N)SC(N)=C(C#N)C1c1ccoc1	28.2µM*	5.1%[10 µM]	?	-10.0%	20µM*	?
COc1cccc(/C=N/NC(=O)CSc2nnc(C)n2-c2ccccc2)c1O	-7.5%	-54.3%	-0.7%[38.3 µM]	7.94µM*	2.6%	5.2
Cc1cc(C)c(C#N)c(SCC(=O)c2cccs2)n1	15.8µM*	-17.4%	31.5%[38.3 µM]	-3.9%	?	2.4
CC(C)(C)N1C(=O)[C@H]2[C@H]3[C@H](O)[C@H](O)C/C(=N/NC(=O)OCc4ccccc4)[C@@H]3CC[C@@H]2C1=O	.	-14.7%[10 µM]	.	.	-7.7%[13.5 µM]	.
COc1ccccc1-c1nc(S(=O)(=O)c2ccccc2)c(N2CCC(C)CC2)o1	.	.	.	.	.	-2.8
CC1CCC/C(=C\Nc2ccc(O)cc2)C1=O (centres undefined)	?	-8.7%	28.7%[38.3 µM]	7.7%	8.91µM*	17.7
COC(=O)c1ccc(COc2ccc(C=O)cc2OC)o1	.	20.0%[10 µM]	6.2%	5.7%[9.22 µM]	?	.
Cc1cc(C(=O)N2CCN(C(c3ccccc3)c3ccccc3)CC2)no1	3.6%	-4.3%[10 µM]	9.7%	-1.9%	7.7%	11.3
COc1ccccc1OCC(=O)Nc1c(C(=O)c2ccc(F)cc2)oc2ccccc12	.	.	.	.	.	10.2
CC(=O)N(C)c1ccc(N=Nc2c(C)[nH]n(C(N)=S)c2=O)cc1	.	-15.5%	-9.3%	12.2%	?	.
O=C(NCc1cccnc1)c1cc(Sc2ccccc2Cl)nc2ccccc12	-7.4%	8.1%[10 µM]	14.7%	-19.2%	7.94µM*	.
CCOC(=O)c1c(N)sc2c1CCC1C(=O)N(C3CCCCC3)C(=O)C21 (centres undefined)	?	-0.5%[10 µM]	22.8%[38.3 µM]	-13.5%	12.6µM*	-1.8
SMILES	HPGD block	HTT ATP protect	IMPase Li cell	HttQ103 aggreg	ALDH1A1 inh	IMPase cell inh
O=[N+]([O-])c1nn(-c2ccc3c(c2)OCCO3)n(O)c1=NCc1ccc(F)cc1Cl	.	-34.4%	-3.1%	-8.6%	-0.9%	.
CCc1ccccc1NC(=O)Cn1c(=O)n(-c2ccc(C)cc2)c(=O)c2cc(OC)c(OC)cc21	.	.	.	.	.	4.8
Cc1cccc2sc(N)nc12	0.4%	5.9%	-18.9%	.	?	.
CCOc1ccc(C(C)=O)cc1N1C(=O)C2C3C=CC(C3)C2C1=O (centres undefined)	0.0%	-9.4%	13.4%[38.3 µM]	-8.9%	10.2%	8.4
Cn1ncc(Br)c1C(=O)N/N=C/c1ccc(OS(=O)(=O)c2ccccc2)cc1	-7.6%	11.1%[10 µM]	6.8%	-0.6%	25.1µM*	?
CCCCC1=CC2=C(c3ccco3)C(=O)C(C)(OC(=O)c3ccc(OC)cc3)C(=O)C2=CN1Cc1ccc2c(c1)OCO2 (centres undefined)	-7.8%	-22.7%[10 µM]	-18.9%	25.7%[9.22 µM]	3.55µM*	.
CC(C)(C)NC(=O)CSc1ncnc2c1nnn2Cc1ccccc1Cl	31.6µM*	?	-20.9%[38.3 µM]	28.1%[9.22 µM]	?	-6.8
COc1ccc(C(=O)CSC2=C(C#N)C3(CCCCC3)C(C#N)=C(N)N2)cc1	.	5.1%	.	-16.7%	8.91µM*	5.6
O=C(/C(Br)=C/Nc1cc(Cl)ccc1Cl)C(F)(F)F	?	40.0%[10 µM]	-7.0%	9.3%	15.8µM*	.
Cn1c(-c2ccc(-c3ccccc3)cc2)c[nH]c1=S	.	-14.7%	.	-1.2%	2.1%	?
O=C(NCCN1CCN(c2ccccc2)CC1)c1ccc2c(c1)[nH]c(=S)n1c3ccccc3nc21	.	-26.0%	10µM*	-5.1%	?	.
O=C(CSc1cccc[n+]1[O-])c1cc2ccccc2o1	28.2µM*	-25.4%[10 µM]	-0.3%[38.3 µM]	14.5%	?	-2.9
COC(=O)c1ccc2c(=O)n(Cc3ccc(C(=O)NCCCN4CCC(C)CC4)cc3)c(=S)[nH]c2c1	.	14.0%[10 µM]	4.2%	26.6%	?	.
COc1ccc2oc(=O)c(C(=O)Nc3ccccc3O)cc2c1	.	-3.4%[10 µM]	.	1.4%[9.22 µM]	.	.
Cc1ccc2nc(NC(=O)COC(=O)CSc3nc(C)cc(C)n3)sc2c1	?	-8.3%	14.8%[38.3 µM]	1.5%	12.6µM*	-6.4
Nc1ccc(N2CCN(c3ccc(F)cc3)CC2)cc1	.	-21.5%	4.1%	?	22.4µM*	.
COc1ccccc1NC(c1cccnc1)c1ccc2cccnc2c1O (centres undefined)	-15.3%	10.5%[10 µM]	11.9%	?	2.51µM*	9.2
Cc1ccc(OCCn2cnc(Cl)c2Cl)cc1	.	.	17.2%	.	5.1%	.
